About 79,000 compounds went through this panel and 15% of them were active in at least one assay; those are over-represented in the sample as a whole. Activity calls are given as the source filed them. No stated cut-off is given here; in the data, active means growth inhibition above about 70%; inactive means the rest.
Assay: NCI Yeast Anticancer Drug Screen. Data for the mec2-1 strain (AID 157)
Conditions: S. cerevisiae mec2-1 strain, active compounds read high
Description: Growth inhibition of yeast strains with defined genetic alterations is measured as a screen for potential anti-cancer activity. Selected strains with alterations in DNA damage repair or cell cycle control were exposed to compounds and growth inhibition was measured relative to vehicle treated controls. The strain used in this assay is mec2-1

[1] = at 5.0 µM (retest, dose inferred, filed as 0.5)
[2] = at 50.0 µM (retest, dose inferred, filed as 5.0)

Measured: growth inhibition

[O-]c1c2cc(-[n+]3c(-c4ccccc4)cc(-c4ccccc4)cc3-c3ccccc3)cc1COCCOCCOCCOCCOC2
active: at 100.0 µM 77%
inactive: at 1.2 µM -5% | at 3.7 µM -4% | [1] -7% | at 11.0 µM -2% | at 33.0 µM 4% | [2] 31% | at 50.0 µM 33%

N=c1oc2ccccc2cc1-c1nc2ccccc2[nH]1
inactive: at 1.2 µM -6% | at 3.7 µM 10% | [1] 2% | at 11.0 µM 11% | at 33.0 µM 26% | [2] 66% | at 50.0 µM 31.8% | at 100.0 µM 62%

O=S(=O)(Oc1c(Cl)cc(Cl)cc1Cl)c1ccccc1
inactive: at 1.2 µM -4% | at 3.7 µM -1% | [1] -9% | at 11.0 µM 1% | at 33.0 µM 4% | [2] 20% | at 50.0 µM 40.5% | at 100.0 µM 13%

CCOc1ccccc1N1C(=O)CC(Sc2ccccc2N)C1=O (stereo not given)
inactive: at 1.2 µM 2% | at 3.7 µM 10% | [1] 57% | at 11.0 µM -9% | at 33.0 µM 0% | at 50.0 µM -12.4% | at 100.0 µM -19%
active: [2] 85%

NNc1nnc(-c2ccccc2)nc1Cc1ccccc1
active: at 33.0 µM 95% | [2] 90% | at 50.0 µM 91.3% | at 100.0 µM 87%
inactive: at 1.2 µM -11% | at 3.7 µM -9% | [1] 2% | at 11.0 µM -8%

Source: PubChem BioAssay (NCI)
